# Assay outcomes deposited in PubChem by National Center for Advancing Translational Sciences (NCATS).
# An excerpt weighted towards active compounds, which were near 3.7% of everything screened.
# HepG2 tox-1 – counter-screen for TGF-b inhibitors: cytotoxicity in HepG2 cells. Potency, µM (doses to about 46.1 µM), without a hit: at the highest dose activity change, negative = cytotoxicity, hits mostly cytotoxic. 410,000 compounds, 0.76% hits. HepG2 CAGA-GFP viability, ATP luminescence, 18 h
#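 CellTiter-Glo luminescence gave cytotoxicity after 18 hours at 37 degrees C. The cells were HepG2 CAGA-GFP in 1% FBS DMEM, stimulated with 500 pg/mL TGF-beta after compound addition. %Activity was normalised to no-cell wells (complete cell-killing) and DMSO (no toxicity), and curves were fitted and classified.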
# ATXN viability – viability counter-screen for ATXN expression inhibitors; S2 cells (HEK-293 line with an ATXN2-luciferase reporter) viability, CellTiter-Fluor protease fluorescence, 24 h; Potency, µM (series often up to 56.7 µM), hits mostly cytotoxic; 400,000 compounds, 0.49% hits; also: nearly all actives have a fitted effect of over 40% in size
# GLP-1R inv ag – inverse agonists of human GLP-1 receptor; Potency, µM (top dose mostly 38.3 µM), for inactives: top-dose activity change, negative = inhibition, most hits filed as inhibitors; P43220; AID 624417; HEK293 GLP-1R CRE-luciferase, luminescence, 24 h; GLP-1R form is constitutively active; 410,000 compounds, 1.6% hits; also: % is scaled to controls: 0 for no effect and ±100 for the full control effect; nearly all actives have a fitted effect of over 55% in size
# Target sequence (P43220 whole entry, looked up): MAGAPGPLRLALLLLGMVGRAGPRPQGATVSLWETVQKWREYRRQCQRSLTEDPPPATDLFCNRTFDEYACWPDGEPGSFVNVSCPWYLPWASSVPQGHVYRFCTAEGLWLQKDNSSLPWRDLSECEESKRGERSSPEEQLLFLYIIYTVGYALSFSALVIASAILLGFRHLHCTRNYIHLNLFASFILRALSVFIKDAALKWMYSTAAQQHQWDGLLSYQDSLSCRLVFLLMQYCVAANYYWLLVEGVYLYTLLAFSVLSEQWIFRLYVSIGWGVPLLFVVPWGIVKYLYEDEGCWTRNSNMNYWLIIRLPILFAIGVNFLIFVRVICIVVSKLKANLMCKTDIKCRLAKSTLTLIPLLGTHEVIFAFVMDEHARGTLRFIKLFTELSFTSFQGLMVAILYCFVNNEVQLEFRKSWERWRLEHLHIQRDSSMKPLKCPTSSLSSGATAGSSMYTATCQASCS
#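 qHTS in 1536-well format: reporter HEK293 cells expressing constitutive GLP-1R activity in DMEM + 10% Nu serum, 24 hr with compounds at 37 deg C, luminescence read after 12 min with detection reagent.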
# ATXN2 expr inh – reduces ATXN2 reporter expression in HEK-293 cells; HEK-293 ATXN2-luciferase reporter, luminescence, 24 h; Potency, µM (highest dose often 57 µM), inactives show at the top dose activity change, negative = inhibition, hits mostly inhibitors; 360,000 compounds, 0.72% hits; also: % is scaled to controls: 0 for no effect and ±100 for the full control effect; nearly all actives have a fitted effect of over 55% in size
#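 qHTS (up to 57 uM final) was run with 24 h compound exposure of reporter cells at 37 °C. Each well was multiplexed: SteadyGlo luminescence measured ATXN2-luciferase expression after a fluorogenic Gly-Phe-AFC viability readout (25 uM final).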
# TGFb inhibitor – blocks TGF-b signaling. HepG2 CAGA-GFP TGF-b/SMAD3 reporter, GFP fluorescence, 18 h; TGF-beta stimulated, 500 pg/mL final. Potency, µM (doses to about 46.1 µM), without a hit: at the highest dose activity, negative = inhibition, most hits filed as inhibitors. 410,000 compounds, 1.2% hits; also: % is scaled to controls: 0 for no effect and ±100 for the full control effect; nearly all actives have a fitted effect of over 65% in size
#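 Inhibition was scored as loss of TGF-beta-induced (500 pg/mL final, 18 hours, 37 degrees C) GFP in HEPG2 cells carrying a CAGA-GFP reporter, in DMEM with 1% FBS. Well GFP was summed per cell; Activity was normalised to unstimulated and stimulated DMSO wells, then concentration-response fitting.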
# GLP-1R agonist – GLP-1 receptor (human) agonism. HEK293 GLP-1R CRE-luciferase, luminescence, 4-6 h; cells express a hypersensitive GLP-1R form. AID 624172. 380,000 compounds, 0.007% hits. P43220. Potency, µM (series often up to 45.6 µM), without a hit: at the highest dose activation, hits mostly activators; also: % of control where 0% means no effect
# TGFb CAGA inh – confirmation of TGF-b signaling inhibitors in HepG2 reporter cells; HepG2 CAGA-GFP TGF-b reporter, GFP fluorescence, 18 h; cells stimulated with TGF-beta, 500 pg/mL; 1,600 compounds, 63% hits; Potency, µM (titrated, usually from 46.1 µM), for inactives: top-dose activity, negative = inhibition, usual class: inhibitors; shares compounds with TGFb inhibitor; also: % is scaled to controls: 0 for no effect and ±100 for the full control effect; nearly all actives have a fitted effect of over 65% in size
# HepG2 tox-2 – HepG2 cytotoxicity, TGF-b inhibitor counterscreen | shares compounds with TGFb inhibitor | HepG2 CAGA-GFP viability, ATP luminescence, 18 h; cells stimulated with TGF-beta, 500 pg/mL | Potency, µM (titrated, usually from 46.1 µM), without a hit: top-dose activity, negative = cytotoxicity, most hits filed as inhibitors | 1,600 compounds, 27% hits; also: % is scaled to controls: 0 for no effect and ±100 for the full control effect; nearly all actives have a fitted effect of over 70% in size
# TGFb CCL64 inh – orthogonal confirmation of TGF-b inhibitors in CCL64 cells | 1,600 compounds, 41% hits | shares compounds with TGFb inhibitor | Potency, µM (series often up to 46.1 µM), without a hit: top-dose activity, negative = inhibition, usual class: inhibitors | AID 720536 | CCL64 CAGA-GFP reporter, TGF-b stimulated, GFP fluorescence, 18 h; also: nearly all actives have a fitted effect of over 65% in size
# TGFb COP inh – blocks TGF-b signaling in HepG2 COP reporter | 1,600 compounds, 3% hits | shares compounds with TGFb inhibitor | Potency, µM (doses to about 46.1 µM), for the others: at the top dose activity, negative = inhibition, most hits filed as inhibitors | HepG2 COP-GFP TGF-b reporter, GFP fluorescence, 18 h; cells stimulated by added recombinant TGF-beta; also: nearly all actives have a fitted effect of over 70% in size
# Numbers without * were called inactive; i = inactive; ? = inconclusive; nt = no result given; ! = a repeat was not active. Calls follow the shape of the dose curve; as a rule, active = well fitted curve in the direction sought with a large enough effect; inconclusive = small, poorly fitted or top-dose-only effect, or another doubt; inactive = no such curve, though single readings can be large; an effect the other way counts as inactive or inconclusive. Potency is read from the fitted curve at half-maximal effect.
SMILES,HepG2 tox-1,ATXN viability,GLP-1R inv ag,ATXN2 expr inh,TGFb inhibitor,GLP-1R agonist,TGFb CAGA inh,HepG2 tox-2,TGFb CCL64 inh,TGFb COP inh
CCOc1ccc(CCN2C(=S)N([C@@H](Cc3ccc(O)cc3)CN3CCC[C@@H]3CN3C(=S)NC[C@@H]3CC(C)C)C[C@@H]2Cc2ccccc2)cc1,-10%,?,?,0%,?,-2%,?,-3%,?,15%
O=c1c2cn[nH]c2nc(SCc2cc(=O)n3cc(Br)ccc3n2)n1-c1ccc(Br)cc1,0%,i,8%,-30%,?,23%,nt,nt,nt,nt
Cc1cc(C)c2nccc(C)c2c1,-3%,nt,nt,nt,-13%,nt,nt,nt,nt,nt
CNC(=O)c1sc(N2N=C3/C(=C\c4ccccc4)CCCC3C2c2ccccc2)nc1C (stereo not drawn),-17%,nt,?,?,2%,-5%,nt,nt,nt,nt
Cc1ccc(-c2c(C(=O)Nc3ccccc3F)oc(=O)c3ccccc23)cc1,-3%,i,17%,2%,-8%,nt,nt,nt,nt,nt
Cc1cccc(C)c1Nc1c(-c2ccccc2Cl)nc2cnccn12,-22%,i,?,-23%,-22%,1%,nt,nt,nt,nt
Cc1nc([N+](=O)[O-])cn1CC(=O)c1ccc2c(c1)OCCO2,-9%,nt,nt,nt,3%,nt,nt,nt,nt,nt
O=C(CCC(=O)N1CCSc2ccccc21)NCc1cccc(Cl)c1,-19%,i,?,-8%,?,10%,?,-8%,7%,-1%
O=C(COc1cccc(F)c1)N[C@@H](Cc1ccccc1)c1nc2ccccc2[nH]1,-28%,i,?,nt,?,-3%,?,-10%,-13%,-12%
COc1ccc(-c2cc(-c3c(O)c(OC)c4occc4c3OC)[nH]n2)cc1OC,-29%,i,18%,2%,7.9µM*,7%,?,?,?,61%
COC(=O)[C@@H]1CCCN1Cc1ccc2c(c1)CN(Cc1ccccc1F)CCO2,nt,i,nt,nt,nt,nt,nt,nt,nt,nt
CCOc1cc(CNc2ccccc2)cc(Br)c1OCc1ccc(F)cc1,-1%,i,?,-1%,-6%,0%,nt,nt,nt,nt
CC(/C=C1\SC(=S)N(CCC(=O)Nc2cccc(C(=O)O)c2)C1=O)=C\c1ccccc1,-32%,i,11%,9%,-11%,-1%,nt,nt,nt,nt
Oc1ccc(C[C@H]2CN([C@@H](Cc3ccc(O)cc3)CN3CCC[C@@H]3CN3C(=S)NC[C@@H]3Cc3ccccc3)C(=S)N2CC2CCCCCC2)cc1,-45%,8.9µM*,?,10µM*,10µM*,-7%,23µM*,?,8.2µM*,67%
CCCCCCCC[N+](C)(C)CCCCCCCC,nt,i,nt,nt,nt,-1%,nt,nt,nt,nt
CC(C)c1ccc(NC(=O)CSc2nnc(-c3ccccc3)n2C)cc1,10%,nt,nt,nt,8%,nt,nt,nt,nt,nt
O=C(O)[C@H](CC(=O)N1C[C@@H]2CCCC[C@H]2C1)Cc1ccccc1,nt,nt,nt,12%,nt,nt,nt,nt,nt,nt
COCCN(C(=O)COC(=O)c1ccccc1Nc1ccccc1)c1c(N)n(Cc2ccccc2)c(=O)[nH]c1=O,-3%,?,13µM*,?,11µM*,8%,15µM*,-28%,1.6µM*,20%
CCO[C@H]1OC(C(=O)Nc2ccccc2)=C[C@@H](c2ccc(C(F)(F)F)cc2)[C@@H]1CCCO,-19%,?,?,?,14µM*,7%,?,-29%,?,25%
Cc1ccccc1C(=O)NCCCCc1ccccc1,-4%,i,?,12%,6%,-6%,nt,nt,nt,nt
O=C(NCCc1c[nH]c2ccccc12)OCCCCOC(=O)NCCc1c[nH]c2ccccc12,-42%,18µM*,?,?,10µM*,-8%,?,16µM*,18µM*,41%
CCOC(=O)C1CCN(C(c2cccnc2)c2c(NC(=O)c3ccco3)sc(C)c2C)CC1 (stereo not drawn),-53%,i,?,?,7.9µM*,0%,21µM*,?,?,18%
O=C(Nc1cccc(Cl)c1)c1ccc(F)c(S(=O)(=O)NCc2cccs2)c1,-31%,i,?,?,10µM*,16%,?,?,?,11%
C=CCn1c(COc2ccccc2F)nnc1SCC(=O)Nc1cc2oc3ccccc3c2cc1OC,-9%,i,?,-15%,?,1%,?,-26%,?,15%
Oc1c(CN2CCOCC2)cc(COCc2ccccc2)c2cccnc12,-38%,i,?,5.6µM*,1µM*,5%,-22%,?,8.2µM*,21%
O=C(C1CCCCC1)N1C[C@H](n2cc(-c3ccc(F)cc3)nn2)[C@@H](O)C[C@@H]1c1ccc(Cl)cc1,-45%,?,?,?,?,-3%,nt,nt,nt,nt
COc1ccc(C[C@@H]2OC3(C=CC(=O)C=C3)O[C@H]2Cc2ccc(OC)cc2)cc1,11µM*,nt,?,?,2.8µM*,-12%,2.3µM*,2.6µM*,0.82µM*,?
COc1ccc(/C=C/c2ccnc3ccccc23)c(OC)c1,-15%,nt,nt,nt,?,nt,nt,nt,nt,nt
O=C(Nc1ccc(N2CCOCC2)cc1)c1ccc([N+](=O)[O-])o1,-61%,?,10%,-6%,5.6µM*,2%,12µM*,23µM*,?,13%
